The supplement of paper PMC10338343
± gives the standard deviation.

These sequences were tested on MILI (PIWIL2) piRISC loaded with piRNA #1 (26 nt) (assay: pre-steady-state target cleavage rate (min^-1); guide: piRNA #1 5'p-UGAGGUAGUAGGUUGUAUAGUAUCCA; MIWI and MILI are mouse PIWI proteins and EfPiwi is from a freshwater sponge; tags in brackets are library labels; higher = faster piRNA-guided slicing of the target). Settings: auxiliary factor: 500 nM mouse GTSF1.
Method: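 Cleave-'n-Seq: a library of target RNAs (target site embedded in constant flanks, ACAGCATTCCGCGTTAGTGATATCCG... 5' flank; DNA-blocked outside the site) at 0.1 nM was incubated with 1 nM active mouse MILI or MIWI piRISC (synthetic 5'-monophosphorylated piRNA guide) with or without 500 nM mouse GTSF1 at 33 °C for 1 min to 16 h. Uncleaved targets were sequenced and normalised to non-target controls, and the pooled three trials were fitted to a burst-and-steady-state model to give the pre-steady-state cleavage rate (min^-1; k3 is constrained to at most 1e-4). Sequence is the target site only; target names encode pairing extent (gX:gY) and contiguous / 1-mismatch / 2-mismatch / bulge geometry. Fits with R² ≤ 0 are excluded.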

| Sequence | pre-steady-state target cleavage rate |
| --- | --- |
| GGAGACGAUACAUAUACAACCUACUACCUCA | 0.111 ± 0.013 |
| GGAGUGGUUACAAUACAACCUACUACCUCA | 0.172 ± 0.011 |
| GGAGACCUAUCUAUAAAACCUACUACCUCA | 0.0877 ± 0.013 |
| GGAGACCUAUGAAUACAAUCUACUACCUCA | 0.00544 ± 0.0022 |
| GGAGACCUAUGAUUACAACCUACUACCGCA | 0.00418 ± 0.004 |
| GGAGUGCAUACUUUACAACCUACUACCUCA | 0.166 ± 0.0083 |
| GGAGACGAUACAAUACAACCUAGUACCUCA | 0.0665 ± 0.011 |
| GGAGAGGUUACUAUACAACCUACUACCACA | 0.0673 ± 0.0096 |
| GGAGACCUAUCUAUACAACCUACCUACCUCA | 0.0519 ± 0.0097 |
| GGAGACCUUACUAUUCAACCUUCUACCUCA | 0.00471 ± 0.0024 |
| GGAGACCACUACUAUACAACCUACUACCUCA | 0.149 ± 0.016 |
| GGAGUGGAUACUAUACAAGCUACUACCACA | 0.133 ± 0.012 |
| GGAGUCGAUACUAUACAACCUACUACCACA | 0.175 ± 0.014 |
| GGAGUGGAUACUAUAGAUCCUACUACCUCA | 0.251 ± 0.015 |
| GGAGUGGAUACUAUACAACCUUCUACCACA | 0.00348 ± 0.0024 |
| GGAGACCUUACUAUACAACCUACUACGUCA | 0.0741 ± 0.01 |
| GGAGACGAUACUAUACAACCUACAACGUCA | 0.00524 ± 0.0044 |
| GGAGACCUAUGAUAACAACCUACUACGCUCA | 0.00466 ± 0.0023 |
| GGAGAGGAUACUAUACAACCUACUACCUCG [g2:g25:cont:t1G] | 0.175 ± 0.015 |
| GGAGAGCAUACUAUUCAACCUACUACCUCA | 0.217 ± 0.017 |

| Sequence | pre-steady-state target cleavage rate |
| --- | --- |
| GGAGACCAUACUAUACAUCCUACUACCACA | 0.279 ± 0.028 |
| GGAGACCAUACUAUACAACCUACUACCCUCA | 0.22 ± 0.024 |
| GGAGACCAAACUAUACAACCUACUACCUCA | 0.131 ± 0.036 |
| GGAGACGAUAGUAUACAUCCUACUACCUCA | 0.232 ± 0.016 |
| GGAGUGGAUACAUUACAACCUACUACCUCA | 0.152 ± 0.012 |
| GGAGACGAUACUAAUGAACCUACUACCUCA | 0.0821 ± 0.011 |
| GGAGUGGUUUCUAUACAACCUACUACCUCA | 0.148 ± 0.0079 |
| GGAGACGAUACUUAUACAACCUACUACCUCA | 0.139 ± 0.012 |
| GGAGACCUAACUAUACAACCUACUACCUUCA | 0.14 ± 0.028 |
| GGAGACCUAUCUAUACAACCGACUACCUCA | 0.0049 ± 0.003 |
| GGAGAGGAUUCUUUACAACCUACUACCUCA | 0.167 ± 0.013 |
| GGAGUGGAUACUAUACAAGCUACAACCUCA | 0.142 ± 0.014 |
| GGAGACCUAUGAAAACAAGCUACUACCUCA | 0.00917 ± 0.0021 |
| GGAGACGAUACUAUACAACUUACUACCUCA | 0.0232 ± 0.0039 |
| GGAGUGGAUACUAUACAUCCUACUACGUCA | 0.0364 ± 0.0082 |
| GGAGAGGAUACUAAACAAGCUACUACCUCA | 0.165 ± 0.014 |
| GGAGACCAUACUAUUCAAGCUACUACCUCA | 0.182 ± 0.016 |
| GGAGACGACACUAUACAACCUACUACCUCA | 0.214 ± 0.025 |
| GGAGACCAUACUAUACAACCUACAACCACA | 0.0647 ± 0.017 |
| GGAGUGGAUACUAUACAACCUACUAGCCUCA | 0.115 ± 0.019 |
